# Compound activity deposited in PubChem BioAssay by Broad Institute.
# Tg IFNy HTS – inhibitors of Toxoplasma gondii growth with IFN-gamma; Toxoplasma gondii growth in IFN-gamma-treated host cells; stronger effect = lower value; activity change, negative = inhibition, % (concentration not given with the values); 3.8% of 69,000 active; AID 1259416; in the data active = activity change below about -70%, passing the limit was not always enough;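 also: host cells are HeLa cells infected with Toxoplasma gondii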
# An asterisk follows results filed as active; i = inactive; ! = not active in a repeat. Only a selection was taken, and hits are over-represented in it overall.
SMILES,Tg IFNy HTS
CC(C)N1CC2(CCN(Cc3cccnc3)CC2)CC1COCC1CC1 (stereo not given),-4
Cc1nn(C)c(C)c1CNC(=O)Nc1csc2ccccc12,-64
CCOC(=O)c1ccc(N2CCCCC2)c(NS(=O)(=O)c2ccc(C)cc2)c1,-100*
CCOCc1nnc2n1CCN(C(=O)c1ccn[nH]1)C2,52
Cc1ccc(C2c3[nH]c4ccccc4c3CCN2C(=O)C2CCC2)cc1 (stereo not given),-45
CO/N=C(\C(=O)N[C@@H]1C(=O)N2C(C(=O)O)=C(Cn3ccc(=N)n3CCO)CS[C@H]12)c1csc(N)n1,4
COc1ccc(S(=O)(=O)Nc2cccc(SC)c2)cc1C(=O)N1CCOCC1,5
COc1ccc(OC)c(NC(=O)N2CCC3(CC2)Nc2cc(C)ccc2-n2cccc23)c1,225
Cc1ccccc1-c1nc(Cn2nnc(C(=O)Nc3cccc(Cl)c3)c2C)c(C)o1,26
CCOc1ccc(C2c3[nH]c4ccccc4c3CCN2C(=O)c2ccc(OC)c(OC)c2)cc1 (stereo not given),i
COc1ccc(CCC(=O)N2CCC(O)(C(=O)O)CC2)cc1,-17
Cc1oc(-c2ccc(C(=O)NCc3cccs3)cc2)nc1CN1CCN(c2ccccc2)CC1,-57
Cc1ccc(C)n1N(C)c1cccc(F)c1C#N,21
Cc1ccc(S(=O)(=O)N2C[C@H]3[C@@H](c4ccccc42)[C@H](CO)N3Cc2cccnc2)cc1,-6
Cc1ccc(-n2c(SCc3nc(-c4cccc(C)c4)oc3C)nc3c(=O)[nH]cnc32)cc1,i
C[C@H]1CCCCO[C@H](CN(C)Cc2ccncc2)[C@@H](C)CN([C@@H](C)CO)C(=O)c2cc(NS(=O)(=O)c3ccc(Cl)cc3)ccc2O1,-47
Nc1nnc(Sc2nc3c(Cl)cc(Cl)cc3s2)s1,-85*
CCCN1CCN(c2ncnc3sc(C(=O)NCCc4c[nH]c5ccc(Cl)cc45)c(C)c23)CC1,-85*
Cc1cccc(OCC(=O)N2CCC3(CC2)Nc2ccc(Cl)cc2-n2cccc23)c1,-107*
COc1ccccc1C(=O)Nc1ccc(-c2nc(-c3ccc(C)cc3)co2)cc1,-55
Cc1nc(-c2ccc(F)cc2)sc1CCNC(=O)c1cccc(F)c1,-38
Cc1ccc2[nH]cc(-c3nccc(C(F)(F)F)n3)c2c1,-12
COc1ccc(CC(=O)NCCc2sc(-c3ccc(F)cc3)nc2C)cc1,-51
CCOc1ccc(C2=CC(c3ccc(C)cc3)c3ccccc3O2)cc1 (stereo not given),30
CS(=O)(=O)N1[C@H](C#N)[C@@H](c2ccccc2-c2ccccc2F)[C@H]1CO,-50
SMILES,Tg IFNy HTS
COc1ccccc1-c1nccn1C(Cn1ccnc1)c1ccccc1 (stereo not given),4
CN=C(NC#N)Nc1ccc(C2=NNC(=O)CC2C)cc1 (stereo not given),14
Cc1cc(=O)oc2cc(CN3CCCN(C(=O)c4ccco4)CC3)ccc12,-2
Cc1cccc(S(=O)(=O)N2CCn3cnc(COc4cccnc4)c3C2)c1,27
C#C[C@]1(OC(C)=O)CCC2C3CCC4=CC(=O)CC[C@@H]4C3CC[C@@]21C (stereo not given in full),-83*!
Cc1onc(-c2ccccc2)c1CNC(=O)c1ccccc1,29
Cc1nn(-c2ccccc2)nc1C(=O)Nc1ccc2c(c1)OCCO2,7
C[C@H](CO)N1C[C@H](C)[C@@H](CN(C)C(=O)Nc2ccc3c(c2)OCO3)Oc2c(NC(=O)c3nc4ccccc4s3)cccc2C1=O,4
NC(=O)Cc1csc(NC(=O)C2CC(c3ccccc3Cl)=NO2)n1 (stereo not given),-7
CCS(=O)(=O)N1CCC2(CC1)OC(=O)C(C)=C2C(=O)NCc1cccc(Cl)c1,4
CCNC(=O)c1cccc(-c2cc(N)nc3[nH]ccc23)c1,22
CCCS(=O)c1ccc2nc(NC(=O)OC)[nH]c2c1 (stereo not given),18
FC(F)(F)c1cccc(CN(Cc2ccccn2)CC2CCCO2)c1 (stereo not given),-10
CCN1c2cc(C)ccc2-n2cccc2C12CCN(S(=O)(=O)c1ccc(OC)c(Cl)c1)CC2,-100*
Cc1ccc(N2CCC3(CC2)C(c2cnn(C)c2)CC(=O)N3C)nn1 (stereo not given),9
CCc1ccc(NC(=O)NCC(c2cccnc2)c2cn(C)c3ccccc23)cc1 (stereo not given),259
COc1ccc(Oc2cccc(Oc3ccc(OC)cc3)c2C#N)cc1,-2
Cc1ccc2oc(=O)c(CCC(=O)Nc3nnc(C4CCCCC4)s3)nc2c1,47
CNCCCC1c2ccccc2C=Cc2ccccc21,-81*!
O=C(C1CCCCC1)N1CCc2c([nH]c3ccccc23)C1c1ccc(F)cc1 (stereo not given),-75*
COc1ccc(CCNc2ncnc3c2cnn3-c2ccccc2)cc1OC,21
c1cc(-c2cnn3cc(-c4ccc(OCCN5CCCCC5)cc4)cnc23)ccn1,-75*
O=C(Nn1cnnc1)c1cc(Cl)cc(Cl)c1,-34
COc1cc2c(Nc3ccc(NC(=O)c4ccccc4)cc3)ncnc2cc1OCCCN1CCOCC1,-76*!
CCc1nc(OCC(=O)Nc2cccc(Br)c2)c2ccccc2n1,-37
